Experimental data published in PubChem BioAssay (NCATS).
Records with an inconclusive call do not appear. Entries that show only a call come without a potency. A number with no mark means an inactive call. Activity calls are given as the source filed them. The call rests on the fitted dose curve; in most records, active means well fitted inhibition curve with a large enough effect; inconclusive means small, poorly fitted or top-dose-only effect; inactive means no such curve, though single readings can be large or run the other way.

Key:
[1] = system: Zika virus NS2B-NS3 protease (unlinked complex); test: Primary screen GU Rhodamine qHTS for Zika virus inhibitors: Unlinked NS2B-NS3 protease assay (AID 1347159); conditions: Recombinant ZIKV NS2B-NS3 protease, Rhodamine110 substrate fluorescence; series mostly up to 107 µM; further: nearly all actives have a fitted effect of over 60% in size
Outline: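 Enzyme 25 nM in Tris-HCl pH 8.0 + 0.01% Tween 20; compounds up to 114 microM, 15 min RT dark; + Rhod110 substrate 1.5 microM; read t0 and 15 min; delta fluorescence → % inhibition → 4-parameter Hill fit.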

[2] = system: Zika virus NS2B-NS3 protease (linked construct); test: Primary screen NINDS Rhodamine qHTS for Zika virus inhibitors (AID 1347160); conditions: purified NS2B-NS3 protease, Rhodamine110 substrate fluorescence; series mostly up to 57.1 µM; further: nearly all actives have a fitted effect of over 55% in size
Outline: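 Enzyme (25 nM, linked NS2B-NS3) was preincubated 15 min with compound in 10 mM Tris-HCl pH 8.0, 0.01% Tween 20. Rhodamine110 substrate (1.5 microM) was then added and fluorescence read at start and after 15 min.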

Structure (SMILES)	Potency [1]	Potency [2]	activity change, negative = inhibition [1]	activity change, negative = inhibition [2]
Cc1[nH]nc(C(F)(F)F)c1Cc1sc2c(c1C(=O)N1C[C@](C)(O)CO1)c(=O)n(C)c(=O)n2C(C)C	inactive	inactive		
OCc1ccc(O[C@@H]2O[C@H](CO)[C@@H](O)[C@H](O)[C@H]2O)cc1	inactive	inactive		
Cc1cccc(C)c1-n1c(=O)c2cnc(Nc3ccc(N4CCN(C)CC4)cc3)nc2n2c3ccccc3nc12	inactive	inactive		
CC(C)(C)NC(=O)[C@@H](c1cccnc1)N(C(=O)c1ccco1)c1ccc(C(C)(C)C)cc1	inactive	inactive		
C[C@@H]1O[C@@H](O[C@@H]2[C@@H](O[C@@H]3O[C@@H](C)[C@H](O[C@@H]4OC[C@H](O)[C@H](O[C@@H]5OC[C@@H](O)[C@H](O)[C@H]5O)[C@H]4O)[C@@H](O[C@@H]4OC[C@](O)(CO)[C@H]4O)[C@H]3O)[C@H](OC(=O)[C@]34CCC(C)(C)C[C@H]3C3=CCC5[C@@]6(C)C[C@H](O)[C@H](O[C@@H]7O[C@H](CO[C@@H]8OC[C@H](O)[C@H](O)[C@H]8O)[C@@H](O)[C@H](O)[C@H]7O)C(C)(C)C6CC[C@@]5(C)[C@]3(C)C[C@H]4O)OC[C@H]2O)[C@H](O)[C@H](O)[C@H]1O (stereo partly drawn)			11.8% [at 19.1 µM]	1.34% [at 10.7 µM]
Cc1nc2ccc(Oc3ccc(F)cc3)cc2c(=O)n1C[C@H]1CCCN(C(C)C)C1	inactive	inactive		
C=C(C)C1CCC(C)C12CC(O)C1(C)OC1C2OC(=O)C(N)CCC(=O)O (stereo not drawn)	inactive	inactive		
CC(C)=CCC[C@](C)(O[C@@H]1O[C@H](CO)[C@@H](O)[C@H](O)[C@H]1O)[C@H]1CC[C@]2(C)[C@@H]1[C@H](O)CC1[C@@]3(C)CC[C@H](O)C(C)(C)C3[C@@H](O[C@@H]3O[C@H](CO)[C@@H](O)[C@H](O)[C@H]3O)C[C@]12C (stereo partly drawn)	inactive	inactive		
O=C(NCc1cccc(O)c1)Nc1nc(-c2ccncc2)cs1	inactive	inactive		
O=C(CCc1ccccc1)N1CCC(O)(Cn2cnc3cc(Cl)ccc3c2=O)CC1	inactive	inactive		
Cc1cc(Nc2cc(N3CCN(C)CC3)nc(/C=C/c3ccccc3)n2)n[nH]1	inactive	inactive		
COc1cc2ncnc(Nc3cccc(O)c3)c2cc1OC	inactive	inactive		
CC(NC(=O)C(O)C(C)C)C(=O)NC1C(=O)N(C)CCc2ccccc21 (stereo not drawn)	inactive	inactive		
C=C1C(=O)O[C@@H]2/C=C(\C)C(=O)/C=C/[C@](C)(O)C[C@@H](OC(=O)C(C)C)[C@@H]12	inactive	inactive		
O=C(CSc1nc2c(c(=O)n1-c1ccccc1)SCC2)Nc1ccc(-c2ccccc2)cn1	inactive	inactive		
FC(F)(F)c1cc(-c2ncn(/C=C\c3nnco3)n2)cc(C(F)(F)F)c1	inactive	inactive		
C[C@@H]1O[C@@H](O[C@H]2[C@H](O[C@H]3CC[C@@]4(C)C(CC[C@]5(C)C4CC=C4[C@@H]6CC(C)(C)CC[C@]6(C(=O)O[C@@H]6OC[C@H](O)[C@H](O)[C@H]6O[C@@H]6O[C@@H](C)[C@H](O[C@@H]7O[C@H](CO)[C@@H](O)[C@H](O)[C@H]7O)[C@H](O)[C@H]6O)[C@H](O)C[C@]45C)C3(C)C)O[C@H](CO)[C@@H](O[C@@H]3OC[C@@H](O)[C@H](O)[C@H]3O)[C@@H]2O)[C@H](O)[C@H](O)[C@H]1O (stereo partly drawn)			-6.95% [at 19.1 µM]	-3.53% [at 10.7 µM]
CC(C)(C)c1cc(Br)cc([C@H](CC(=O)O)NC(=O)CNC(=O)c2cc(O)cc(NC3=NCC(O)CN3)c2)c1 (stereo partly drawn)	inactive	inactive		
COc1cc2c(cc1O)[C@H](c1ccc(O[C@@H]3O[C@H](CO)[C@@H](O)[C@H](O)[C@H]3O)c(OC)c1)[C@@H](CO)[C@](O)(CO)C2	inactive	inactive		
COc1cc2ncnc(Nc3ccc(O)cc3)c2cc1OC	inactive	inactive		
NC(=O)Nc1cc(-c2cccc(F)c2)sc1C(=O)NC1CCCNC1 (stereo not drawn)	inactive	inactive		
CCOC(=O)CCN(C(=O)c1ccc2c(c1)nc(CNc1ccc(C(=N)N)cc1)n2C)c1ccccn1	inactive	inactive		
CC(=O)C12OC(C)(C)OC1CC1C3CCC4=CC(=O)C=CC4(C)C3(F)C(O)CC12C (stereo not drawn)	inactive	inactive		
O=C1CSc2ccccc2N1Cc1cccc(C(F)(F)F)c1	inactive	inactive		
C/C=C1\[C@H](OC2OC(COC3OC(CO)C(O)C(O)C3O)C(O)C(O)C2O)OC=C(C(=O)OC)[C@H]1CC(=O)OCCc1ccc(O)cc1 (stereo partly drawn)	inactive	inactive		
OC[C@H]1O[C@@H](Oc2cc(O)c3c(c2)O[C@@H](c2ccc(O)cc2)[C@H](O)C3)[C@H](O)[C@@H](O)[C@@H]1O	inactive	inactive		
CNC(=O)c1cc(Oc2ccc3nc(N[C@@H]4CCCC[C@H]4O)sc3c2)ccn1	inactive	inactive		

Structure (SMILES)	Potency [1]	Potency [2]	activity change, negative = inhibition [1]	activity change, negative = inhibition [2]
COC1CC(O[C@H]2CC[C@@]3(C)C(CCC4C3[C@H](OC(C)=O)[C@@H](OC(=O)/C=C/c3ccccc3)[C@]3(C)C(C(C)=O)CC[C@]43O)C2)OC(C)C1OC1CC(OC)C(OC2CC(OC)C(OC3OC(C)C(OC4OC(CO)C(O)C(O)C4O)C(OC)C3O)C(C)O2)C(C)O1 (stereo partly drawn)			-9.68% [at 19.1 µM]	20.6% [at 10.7 µM]
C#CC[C@H](c1nc2cc(Cl)ccc2c(=O)n1Nc1ccccc1)N(CCCN)C(=O)c1cccc(Cl)c1F	inactive	inactive		
O=C1NC2CCc3nc4ccccc4c(=O)n3C2=Nc2ccccc21 (stereo not drawn)	inactive	inactive		
Cn1cc(S(=O)(=O)c2ccc(Cl)cc2)c2cccc(N3CCNCC3)c21	inactive	inactive		
CC1=C(CO)C(=O)O[C@@H]([C@@H](C)[C@H]2CC[C@H]3[C@@H]4C[C@H]5O[C@]56[C@@H](O)C=CC(=O)[C@]6(C)[C@H]4CC[C@]23C)C1	inactive	inactive		
NC[C@@](O)(c1ccc(Cl)cc1)c1ccc(-c2cn[nH]c2)cc1	inactive	inactive		
CCCN1CCN(c2ccc(C(=O)NC3(C(=O)NCC#N)CCCCC3)cc2)CC1	inactive	inactive		
CC(C)[C@@H]1C(=O)N(S(C)(=O)=O)[C@@H]2CCN(C(=O)/C=C/CN3CCCCC3)[C@H]21	inactive	inactive		
Nc1ccc(/C=C/C(=O)NCc2cc3cc(-c4ccc(C(=O)N5CCC(F)(F)CC5)cc4)cc(-c4ccc(F)cc4)c3o2)cn1	inactive	inactive		
CNC12CC3C[C@@](C)(C1)C[C@](C)(C3)C2	inactive	inactive		
COc1cc2c(cc1O)CC[C@H]1[C@@H]2CC[C@]2(C)[C@H](O)CC[C@@H]12	inactive	inactive		
COc1cc(NC(=O)Nc2cccc(CNC(=O)O[C@H]3CCOC3)c2)ccc1-c1cnco1	inactive	inactive		
CC(=O)O[C@@H]1C[C@@H](OC(C)=O)C(C)(C)/C=C/[C@H](C)[C@H](OC(C)=O)[C@@]2(O)C[C@H](C)[C@H](OC(=O)c3ccccc3)[C@@H]2/C=C/1C	inactive	inactive		
O=C(/C=C/c1ccccc1)OC[C@]12O[C@H]1[C@@H](O)[C@@H]1C=CO[C@@H](O[C@@H]3O[C@H](CO)[C@@H](O)[C@H](O)[C@H]3O)[C@@H]12	inactive	inactive		
CC[C@@](C)(Nc1ccnc(-c2c[nH]c3ncccc23)n1)C(=O)NCC(F)(F)F	inactive	inactive		
C[C@@H]1CC[C@]2(C(=O)OC3OC(CO)C(O)C(O)C3O)CC[C@]3(C)C(=CCC4[C@@]5(C)CC[C@H](O)[C@](C)(C(=O)O)C5CC[C@]43C)C2[C@]1(C)O (stereo partly drawn)	inactive	inactive		
N#C[C@@H]1CCCN1C(=O)CNC12CC3CC(CC(O)(C3)C1)C2	inactive	inactive		
COC(=O)/C=C/C12COC(C)(C)C1C(O)C(OC(C)=O)C1(C)C2CCC2(C)C(c3ccoc3)OC(=O)C3OC321 (stereo not drawn)	inactive	inactive		
CS(=O)(=O)c1ccc(-c2nnc(/C=C/c3nnc(-c4ccc(C#N)cc4)o3)n2-c2ccccc2Cl)nc1	inactive	inactive		
Cc1nc([C@](C)(O)CO)sc1-c1cnc(N)c(O[C@H](C)c2cc(F)ccc2-n2nccn2)c1	inactive	inactive		
CC(=O)NCC(=O)N1C2CCC1c1cc(Nc3ncc(C(F)(F)F)c(NC4CCC4)n3)ccc12 (stereo not drawn)	inactive	inactive		
CC1(C)CC[C@]2(C(=O)O[C@@H]3O[C@H](CO)[C@@H](O)[C@H](O)[C@H]3O)CC[C@]3(C)C(=CCC4[C@@]5(C)C[C@@H](O)[C@H](O)[C@](C)(C(=O)O)C5CC[C@]43C)C2C1O (stereo partly drawn)	inactive	inactive		
Cc1ccc(NC(=O)C(=O)NC2CC(C)(C)NC(C)(C)C2)cc1	inactive	inactive		
CC(=O)O[C@@](C)(C(=O)/C=C/C(C)(C)O)[C@H]1[C@H](O)C[C@@]2(C)[C@@H]3CC=C4[C@@H](C=C(O)C(=O)C4(C)C)[C@]3(C)C(=O)C[C@]12C	inactive	inactive		
CC1(C)CCC2(C(=O)OC3OC(CO)C(O)C(O)C3O)CCC3(C)C(=CCC4C5(C)CCC(OC6OC(C(=O)O)C(OC7OC(CO)C(O)C(O)C7O)C(OC7OC(CO)C(O)C(O)C7O)C6O)C(C)(C)C5CCC43C)C2C1 (stereo not drawn)	inactive	inactive		
CC(=O)O[C@H]1CC(C)(C)CC2[C@@]13[C@H](O)C[C@]1(C)[C@@]2(CCC2[C@@]4(C)CC[C@H](O[C@@H]5OC[C@H](O[C@@H]6O[C@H](CO)[C@@H](O)[C@H](O)[C@H]6O[C@@H]6OC[C@@H](O)[C@H](O)[C@H]6O)[C@H](O)[C@H]5O[C@@H]5O[C@H](CO)[C@@H](O)[C@H](O)[C@H]5O)C(C)(C)C4CC[C@]21C)O[C@@H]3O (stereo partly drawn)	inactive	inactive		
CC1CCN(C(=O)CC#N)CC1N(C)c1ncnc2[nH]ccc12 (stereo not drawn)	inactive	inactive		
